# Source: PubChem BioAssay (NCATS)
# Values joined by “and” are separate entries in the source; they are usually repeats but may differ in a detail not shown here. Identical values can stand only once. Results filed as inconclusive are left out. A structure can be active in one record and inactive in another. Active and inactive are the calls of the source. Calls follow the shape of the dose curve; as a rule, active = well fitted curve in the direction sought with a large enough effect; inconclusive = small, poorly fitted or top-dose-only effect, or another doubt; inactive = no such curve, though single readings can be large; an effect the other way counts as inactive or inconclusive.
# Target: Phospholipid hydroperoxide glutathione peroxidase GPX4 (Homo sapiens) (UniProt P36969)
# Sequence (P36969 whole entry, looked up): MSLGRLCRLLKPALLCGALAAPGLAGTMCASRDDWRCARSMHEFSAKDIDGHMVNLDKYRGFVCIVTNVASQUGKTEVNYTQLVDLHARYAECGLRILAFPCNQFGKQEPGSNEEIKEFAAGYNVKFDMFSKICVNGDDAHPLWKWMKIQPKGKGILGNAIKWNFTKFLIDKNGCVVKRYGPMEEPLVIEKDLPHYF
# Assay: Primary qHTS Assay for Inhibitors of Recombinant Selenoprotein Glutathione Peroxidase 4 (GPX4) (AID 1845192); also: nearly all actives have a fitted effect of over 65% in size; also: potency is read from the fitted curve at half-maximal effect; as to activity change, negative = inhibition: % is scaled to controls: 0 for no effect and ±100 for the full control effect
# Details: recombinant GPX4, GR-coupled NADPH fluorescence, 15 min; series mostly up to 50 µM; activity change, negative = inhibition: at the top concentration
# Method in brief: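 NADPH consumption, followed by fluorescence at 340/450 nm between 0 and 15 min, reports GPX4 activity via coupled glutathione reductase (100 nM). Enzyme 200 nM was pre-exposed to compound 30 min; 0.5 mM cumene hydroperoxide and 1 mM GSH served as substrates.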
SMILES,Potency,"activity change, negative = inhibition",outcome
COC(=O)[C@@H]1[C@H]2C[C@H]3c4[nH]c5ccccc5c4CCN3C[C@@H]2CC[C@@H]1O,inactive,–,–
CC(=O)c1ccc(S(=O)(=O)NC(=O)NC2CCCCC2)cc1,inactive,–,–
C[N+](C)(C)CCCCCC[N+](C)(C)C,inactive,–,–
CC(C)(C)c1ccc(C(O)CCCN2CCC(C(O)(c3ccccc3)c3ccccc3)CC2)cc1 (configuration not stated),inactive,–,–
CCOc1ccc(Nc2nc(-c3c(C)nc4ccccn34)cs2)cc1,–,-17.3% (inactive),–
CC/C(=C(\c1ccccc1)c1ccc(OCCN(C)C)cc1)c1ccccc1,inactive,–,–
c1cc(-c2sc(-c3ccncc3)c(-c3ccncc3)c2-c2ccncc2)ccn1,–,-0.385% (inactive),–
CO[C@H]1C[C@@H]2CC[C@@H](C)[C@@](O)(O2)C(=O)C(=O)N2CCCC[C@@H]2C(=O)O[C@H]([C@@H](C)C[C@@H]2CC[C@H](O)[C@H](OC)C2)CC(=O)[C@H](C)C=C(C)[C@@H](O)[C@@H](OC)C(=O)[C@H](C)C[C@H](C)C=CC=CC=C1C,–,-11.6% (inactive),–
NC(N)=Nc1nc(CSCC/C(N)=N/S(N)(=O)=O)cs1,inactive,–,–
CC(=O)O[C@]1(C(C)=O)CC[C@H]2[C@@H]3C=C(Cl)C4=CC(=O)[C@@H]5C[C@@H]5[C@]4(C)[C@H]3CC[C@@]21C,inactive,–,–
O=C(O)Cc1cccc2ccccc12,–,3.42% (inactive),–
O=C(NCCN1CCOCC1)c1ccc(Cl)cc1,inactive,–,–
CCCCC1C(=O)N(c2ccccc2)N(c2ccccc2)C1=O,–,-9.5% (inactive),–
CC(C)(C)Cn1c(N)nc2ccc(-c3[nH]c(C(C)(C)C)nc3-c3ccc(F)cc3)nc21,inactive and 9.04 µM (active),–,–
CCN(CC)C(=O)c1ccc(O)c(OC)c1,–,–,inactive
CCn1cc(C(=O)O)c(=O)c2ccc(C)nc21,inactive,–,–

# Target: Luciferin 4-monooxygenase (Photinus pyralis) (UniProt P08659)
# Assay: Primary firefly luciferase (FLuc) qHTS assay for identification of artifact compounds. (AID 1845220); also: nearly all actives have a fitted effect of over 60% in size;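 as to activity change, negative = inhibition: plate controls were DMSO vehicle for no effect and no enzyme for full effect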
# Details: purified firefly luciferase, luminescence, 5 min; series mostly up to 54.1 µM; activity change, negative = inhibition: at the top concentration
# Method in brief: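 Compounds sat 15 min at room temperature with 10 uM luciferin and 10 uM ATP (pH 7.6 Tris acetate). Firefly luciferase (10 nM final) was then added, and luminescence was read 5 min later. Data normalized to no-enzyme and DMSO controls were Hill-fitted.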
SMILES,outcome,"activity change, negative = inhibition"
CCN(CC)CCNC(=O)c1ccc(N)cc1,inactive,–
O=C(O)CCc1nc(-c2ccccc2)c(-c2ccccc2)o1,inactive,–
CN(C)CCC(c1ccccc1)c1ccccn1 (configuration not stated),–,-7.55% (inactive)
Clc1ccc(Cn2c(CN3CCCC3)nc3ccccc32)cc1,inactive [at 25.7 µM],–
CC(C)NCC(O)COc1cccc2[nH]ccc12 (configuration not stated),inactive,–
CCN1CCC[C@H]1CNC(=O)c1cc(S(N)(=O)=O)ccc1OC,–,0.51% (inactive)
CCCNC(=O)NS(=O)(=O)c1ccc(Cl)cc1,–,1.99% (inactive)
COc1ccccc1N1CCN(CCCNc2cc(=O)n(C)c(=O)n2C)CC1,–,4.73% (inactive)
COc1ncc(-c2ccc3nccc(-c4ccnnc4)c3c2)cc1NS(=O)(=O)c1ccc(F)cc1F,–,-6.48% (inactive)
COC(=O)[C@@H]1[C@H]2C[C@H]3c4[nH]c5ccccc5c4CCN3C[C@@H]2CC[C@@H]1O,–,1.02% (inactive)
CCOc1ccc(Nc2nc(-c3c(C)nc4ccccn34)cs2)cc1,inactive,–
CC(=O)O[C@]1(C(C)=O)CC[C@H]2[C@@H]3C=C(Cl)C4=CC(=O)[C@@H]5C[C@@H]5[C@]4(C)[C@H]3CC[C@@]21C,–,-0.684% (inactive)
CC(C)(C)Cn1c(N)nc2ccc(-c3[nH]c(C(C)(C)C)nc3-c3ccc(F)cc3)nc21,–,-5.15% (inactive)

# System: not listed separately
# Assay: Primary fluorescence-based thiol-reactive (MSTI) qHTS assay for identification of artifact compounds. (AID 1845221); also: nearly all actives have a fitted effect of over 65% in size; also: potency is read from the fitted curve at half-maximal effect;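 as to activity change, negative = thiol reactive: thiol-reactive compounds lower the probe fluorescence signal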
# Details: MSTI thiol-reactivity probe, 1 h; series mostly up to 53.8 µM; activity change, negative = thiol reactive: at the top concentration
# Method in brief: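 First, 4 uM MSTI in 2% DMSO/PBS pH 7.4 was dispensed; next, compounds were added; then plates sat 1 h at room temperature without light. Finally, emission at 598 nm was recorded.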
SMILES,"activity change, negative = thiol reactive",Potency
CCN(CC)CCNC(=O)c1ccc(N)cc1,-13.5% (inactive),–
O=C(O)CCc1nc(-c2ccccc2)c(-c2ccccc2)o1,-1.25% (inactive),–
Clc1ccc(Cn2c(CN3CCCC3)nc3ccccc32)cc1,32.8% [at 25.6 µM] (inactive),–
CC(C)NCC(O)COc1cccc2[nH]ccc12 (configuration not stated),-18.1% (inactive),–
CCN1CCC[C@H]1CNC(=O)c1cc(S(N)(=O)=O)ccc1OC,-1.8% (inactive),–
CCCNC(=O)NS(=O)(=O)c1ccc(Cl)cc1,-5.51% (inactive),–
COc1ccccc1N1CCN(CCCNc2cc(=O)n(C)c(=O)n2C)CC1,10.7% (inactive),–
COc1ncc(-c2ccc3nccc(-c4ccnnc4)c3c2)cc1NS(=O)(=O)c1ccc(F)cc1F,32.1% (inactive),–
COC(=O)[C@@H]1[C@H]2C[C@H]3c4[nH]c5ccccc5c4CCN3C[C@@H]2CC[C@@H]1O,-15% (inactive),–
CCOc1ccc(Nc2nc(-c3c(C)nc4ccccn34)cs2)cc1,–,2.67 µM (active)
CC(=O)O[C@]1(C(C)=O)CC[C@H]2[C@@H]3C=C(Cl)C4=CC(=O)[C@@H]5C[C@@H]5[C@]4(C)[C@H]3CC[C@@]21C,104% (inactive),–
CC(C)(C)Cn1c(N)nc2ccc(-c3[nH]c(C(C)(C)C)nc3-c3ccc(F)cc3)nc21,–,1.89 µM (active)

# System: Nanoluciferase (engineered Oplophorus gracilirostris luciferase)
# Assay: Primary Nanoluciferase (NLuc) qHTS assay for identification of artifact compounds. (AID 1845222);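 also: 0% = DMSO and -100% = no enzyme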
# Details: NLuc-conditioned medium, Nano-Glo luminescence, 5 min; series mostly up to 54.1 µM; activity, negative = inhibition: at the top concentration
# Method in brief: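 Luminescence from secreted NLuc (filtered, 1:55-diluted S16 cell medium) read 5 min after Nano-Glo substrate; compounds preincubated 15 min, RT. Hill fits of inhibition normalized to DMSO and no-enzyme.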
row,SMILES,"activity, negative = inhibition"
1,CCN(CC)CCNC(=O)c1ccc(N)cc1,0% (inactive)
2,CN(C)CCC(c1ccccc1)c1ccccn1 (configuration not stated),-5.9% (inactive)
3,Clc1ccc(Cn2c(CN3CCCC3)nc3ccccc32)cc1,-0.624% [at 25.7 µM] (inactive)
4,CC(C)NCC(O)COc1cccc2[nH]ccc12 (configuration not stated),0% (inactive)
5,CCN1CCC[C@H]1CNC(=O)c1cc(S(N)(=O)=O)ccc1OC,-1.3% (inactive)
6,COc1ccccc1N1CCN(CCCNc2cc(=O)n(C)c(=O)n2C)CC1,3.94% (inactive)
7,COc1ncc(-c2ccc3nccc(-c4ccnnc4)c3c2)cc1NS(=O)(=O)c1ccc(F)cc1F,-12.7% (inactive)
8,COC(=O)[C@@H]1[C@H]2C[C@H]3c4[nH]c5ccccc5c4CCN3C[C@@H]2CC[C@@H]1O,4.34% (inactive)
9,CCOc1ccc(Nc2nc(-c3c(C)nc4ccccn34)cs2)cc1,-0.103% (inactive)
10,CC(=O)O[C@]1(C(C)=O)CC[C@H]2[C@@H]3C=C(Cl)C4=CC(=O)[C@@H]5C[C@@H]5[C@]4(C)[C@H]3CC[C@@]21C,-5% (inactive)
11,CC(C)(C)Cn1c(N)nc2ccc(-c3[nH]c(C(C)(C)C)nc3-c3ccc(F)cc3)nc21,-12.6% (inactive)
